The whole screen tested about 330,000 compounds, of which about 7,700 (2.3%) were called active. Inconclusive results (about 26%) are left out. The sample as a whole holds a higher share of actives than the screen did. A number with no mark means an inactive call. The call rests on the fitted dose curve; in most records, active means well fitted inhibition curve with a large enough effect; inconclusive means small, poorly fitted or top-dose-only effect, or effect the other way; inactive means flat fitted curve, though single readings scatter.
Test: qHTS screen for small molecules that inhibit ELG1-dependent DNA repair in human embryonic kidney (HEK293T) cells expressing luciferase-tagged ELG1; further: nearly all actives have a fitted effect of over 55% in size
Conditions: HEK293T ELG1-luciferase reporter, luminescence, 16 h, DNA damage induced by 5-fluorouridine; series mostly up to 46.1 µM; activity change, negative = inhibition: at the top concentration
Summary of the method: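 Quantitative HTS, concentration-response format. 2,000 cells/well co-treated with 5-fluorouridine and compound, 16 hr in 5% CO2 at 37 °C; ONE-Glo luminescence read after 30 min.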
On the % scale 0 is the no-effect control and ±100 the full control effect; potency means the concentration at half of the fitted maximal effect.

Structure (SMILES)	activity change, negative = inhibition [%]	Potency
O=C(CNC(=O)c1n[nH]c2ccccc12)Nc1cc(Cl)ccc1Cl	2.2	–
CCCCC(=O)Nc1nnc(S(=O)(=O)N(C)Cc2ccco2)s1	3.15	–
CC(NCC(=O)Nc1cc(Cl)cc(Cl)c1)c1ccccc1 (centres undefined)	-8.28	–
CCC(C)(C)n1nnnc1C(c1cccs1)N1CCN(Cc2ccccc2)CC1 (centres undefined)	-3.91	–
Cc1ccc(NC(=S)NCCN2CCOCC2)cc1	2.53	–
COc1ccc(NC(=O)C2CCC(CNc3c(N4CCCCC4)c(=O)c3=O)CC2)c(OC)c1 (centres undefined)	–	7.3 µM (active)
Cc1ccc(C)c(C(=O)COC(=O)Cn2[nH]c(=O)c3ccccc3c2=O)c1	-0.316	–
COC(=O)c1cc(-c2cccs2)nc2ccccc12	2.19	–
CCCCn1nc(C(=O)Nc2cccc(C(=O)NC3CC3)c2)c2ccccc2c1=O	–	13 µM (active)
COc1ccc(S(=O)(=O)N2CCOCC2)cc1NC(=O)CSc1nnc(NC2CC2)s1	12.9	–
COc1ccc(S(=O)(=O)N2CCN(C)CC2)c(C)c1	5.66	–
COC(=O)c1noc(C)c1-c1ccnn1C(=O)c1ccc(Cl)cc1	3.21	–
Fc1ccc2[nH]c3c(N4CCN(Cc5ccc6c(c5)OCO6)CC4)ncnc3c2c1	–	13 µM (active)
O=C(Nc1cc(C(F)(F)F)ccc1Cl)c1cc(C2CC2)on1	2.26	–
COc1cc(CNCc2ccc3c(c2)OCO3)c([N+](=O)[O-])cc1OC	-3.68	–
COc1cccc(OC)c1C(=O)NC(=S)NCc1ccco1	14	–
Cc1ccc(C(=O)OCC(=O)N2CC(C)CC(C)C2)cc1S(=O)(=O)N1CCCCC1 (centres undefined)	-2.94	–
Cc1ccc(S(=O)(=O)N(C)CC(=O)NCCc2c[nH]c3ccccc23)cc1	–	14.6 µM (active)
COc1ccc2[nH]c(=O)c(CN(Cc3nnnn3CCc3ccccc3)CC3CCCO3)cc2c1 (centres undefined)	-2.53	–
O=[N+]([O-])c1cc(Br)c(O)c(/C=N/Nc2nc3ccccc3s2)c1	–	4.11 µM (active)
CN(C)c1cc[n+](Cc2ccccc2)cc1	–	8.2 µM (active)
CCc1nn(CC(=O)N2CCN(c3cc(C)ccc3C)CC2)c(=O)c2cc3occc3n12	9.86	–
O=C(Nc1ccccc1-c1ccccc1)c1cccs1	4.08	–
COc1ccc(/C(C)=N/NC(=O)CCC(=O)Nc2ccc(Cl)cc2Cl)c(OC)c1	-20.7	–
COc1ccc(C)cc1S(=O)(=O)N1CCN(S(=O)(=O)c2cc(C(=O)O)ccc2C)CC1	10	–

Structure (SMILES)	activity change, negative = inhibition [%]	Potency
COc1ccc(-c2c(C#Cc3ccsc3)c3cc(-c4ccc(CN5CCOCC5)cc4)ccc3n2C)cc1	15.4	–
CCC(=O)Nc1ccccc1N1CCN(S(C)(=O)=O)CC1	8.38	–
COc1ccccc1C(=O)N1CC2(C)CC1CC(C)(C)C2 (centres undefined)	-15.1	–
CC(C)(C)NS(=O)(=O)NC(=O)C1=C(N2CCCC2)COC1=O	16.4	–
O=C(c1ccc(Cl)nc1)N1CCN(S(=O)(=O)c2ccc3c(c2)OCCO3)CC1	-27.2	–
O=C(Nc1ccc(N2CCOCC2)cc1)c1cccc(S(=O)(=O)N2CCOCC2)c1	-1.34	–
C[C@H](NS(=O)(=O)c1ccc(Cl)cc1)C(=O)OCC(=O)N1CCOCC1	-8.58	–
COc1ccc(C(=O)NCc2nnc(SCC(=O)NC3=NCCS3)n2C)cc1	-4.54	–
CCC(C)(C)n1nnnc1C(c1ccccc1OC)N1CCSCC1 (centres undefined)	0.736	–
CCCCN(CCCC)CCCNC(=O)CN1C(=O)COc2ccc(S(=O)(=O)N3CCC(C)CC3)cc21	11.5	–
CCN(c1ccccc1)S(=O)(=O)c1cc(C(=O)NCc2ccccn2)ccc1C	-4.44	–
O=C(c1cc(=O)c2ccccc2o1)N1CCN(c2ccccc2)CC1	-2.94	–
COc1ccc(-c2[nH]nc3c2C(c2ccncc2)C(C#N)=C(N)O3)cc1 (centres undefined)	0.962	–
CCCCn1c(N)c(N(CC)C(=O)c2ccc(N(C)S(=O)(=O)c3ccc(C)cc3)cc2)c(=O)[nH]c1=O	2.79	–
O=C(COC(=O)c1cc[n+]([O-])cc1)Nc1ccc(Cl)c(C(F)(F)F)c1	-11.3	–
Oc1ccc(N=Cc2c(O)ccc3ccccc23)cc1	-21.1	–
CCC/C(C)=N\Nc1nc2c(c(=O)n(C)c(=O)n2C)n1C	-2.43	–
Cc1nc2cc(C(F)(F)F)ccc2n1CCNc1nc(-c2cc(Cl)c(N)c(Cl)c2)cs1	-16	–
COc1cc(/C=C/C(=O)OCC(=O)c2ccccc2)cc(OC)c1OC	0.612	–
COc1ccc(CCNc2ncnc3nc[nH]c23)cc1OC	–	14.6 µM (active)
COc1cc(CN2CCCN(C)CC2)c([N+](=O)[O-])cc1OC	-6.3	–
COc1ccc(S(=O)(=O)N(C)C[C@H]2Oc3c(NC(=O)Nc4ccc5c(c4)OCO5)cccc3C(=O)N([C@H](C)CO)C[C@@H]2C)cc1	–	11.6 µM (active)
CCN(C(=O)COC(=O)Cc1c(F)cccc1Cl)c1c(N)n(Cc2ccccc2)c(=O)[nH]c1=O	2.59	–
O=C(c1ccccc1)N1N=C(c2ccccc2O)CC1c1ccc(Br)cc1 (centres undefined)	-16.7	–
